# FBW7 act – FBW7 E3 ligase activators, primary screen, biochemical, AlphaScreen, human | normalized activity (activation), % at 26.1 µM | AID 1259310, 2017 | AlphaScreen FBW7–phospho-cyclin E peptide binding, activator screen | hit rate 0.13% among 650,000 | F-box/WD repeat-containing protein 7 (Homo sapiens), Q969H0; in the data active means normalized activity above about 1.9%;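 further: purified mutant Fbw7 with reduced substrate affinity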
# GPR151 ag – activators of human GPR151, primary screen, cell-based, PathHunter beta-arrestin, luminescence. PathHunter beta-arrestin GPR151 cells. activation, % at 11.2 µM. hit rate 1% among 650,000; in the data active means activation above about 4.9%;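 further: 0% = median of compound wells and 100% = cells with positive control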
# MITF inh – MITF inhibitors, primary screen, biochemical, AlphaScreen, human | Microphthalmia-associated transcription factor (Homo sapiens), O75030 | AlphaScreen MITF homodimerization, bead proximity signal | inhibition, % at 2.6 µM | hit rate 0.91% among 650,000; in the data active means inhibition above about 50%;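 further: 0% = vehicle wells with protein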
# TEAD-YAP inh – TEAD-YAP interaction inhibition, primary screen, TEAD-YAP interaction inhibitor project, luminescence, HEK-TIYL cells | TEAD-Gal4/YAP UAS-luciferase luminescence | inhibition, % at 9.12 µM | hit rate 1.4% among 640,000; in the data active means inhibition above about 32%;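 further: 0% = median of test compound wells and 100% = reference inhibitor wells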
# GPR151 conf act – GPR151 activators, triplicate retest, confirmation, cell-based, PathHunter beta-arrestin, luminescence; shares compounds with GPR151 ag; GPR151 PathHunter beta-arrestin cells, 90 min; % of EA-reagent control over plate median; activation, % at 11.2 µM; 6,700 tested, under 10 active; AID 1508609, 2020;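 active means mean percent activation across replicates above the confirmation screen cutoff of 4.91%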
# GPR119 ag – GPR119 activators in beta-arrestin cells, counter-screen for GPR151 activator project, cell-based, PathHunter beta-arrestin, luminescence, triplicate. shares compounds with GPR151 ag. 90 min; 0 = compound-well median, 100 = enzyme-acceptor control. activation, % at 11.2 µM. hit rate 0.3% among 6,700;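 active means mean percent activation in the counterscreen above 29.09%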;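 further: counterscreen on off-target GPR119 to flag nonselective hits from the GPR151 activator screen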
# Target sequence (Q8TDV5 whole entry, looked up): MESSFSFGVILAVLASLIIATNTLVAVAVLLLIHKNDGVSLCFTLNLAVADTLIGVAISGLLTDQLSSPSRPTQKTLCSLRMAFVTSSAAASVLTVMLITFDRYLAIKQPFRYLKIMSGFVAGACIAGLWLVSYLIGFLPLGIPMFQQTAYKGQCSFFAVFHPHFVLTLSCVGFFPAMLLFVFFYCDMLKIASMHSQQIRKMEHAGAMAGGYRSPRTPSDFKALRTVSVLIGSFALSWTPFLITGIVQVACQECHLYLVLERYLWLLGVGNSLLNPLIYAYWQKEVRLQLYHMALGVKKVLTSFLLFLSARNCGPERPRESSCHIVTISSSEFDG
# Starred values were filed as active, the others as inactive; . = no result shown; ! = repeats disagree. Most compounds without a hit are left out; they make up all but 3.5% or so of the library.
SMILES,FBW7 act,GPR151 ag,MITF inh,TEAD-YAP inh,GPR151 conf act,GPR119 ag
CC(=O)c1ccc(NS(=O)(=O)c2ccc3c(c2)SC(C)CN3C(C)=O)cc1 (configuration not stated),-0.1,-0.4,3.6,-12.0,.,.
Cc1c(C(=O)N/N=C/c2cccc([N+](=O)[O-])c2)[nH]c2c([N+](=O)[O-])cccc12,0.0,5.2*,0.9,-7.0,-0.5,-9.1
CC(C)(C)OC(=O)NCC(=O)NC(Cc1ccc(OCc2ccccc2)cc1)C(N)=O (configuration not stated),0.0,5.1*,-1.1,-6.8,2.1,9.9
O=C(CC(=O)c1ccccc1O)c1ccc(Br)cc1,0.0,5.4*,-8.6,-30.2,-0.8,-8.3
CC(=O)NC1=NC(=O)/C(=C/c2ccc(-c3ccc(Cl)cc3)o2)S1,0.1,-0.4,-1.8,-12.4,.,.
CNC(=O)C(=O)NCC(c1ccco1)N1CCN(c2ccc(OC)cc2)CC1 (configuration not stated),0.1,1.0,-11.8,-4.1,.,.
CN1C(=O)c2ccc(C(=O)Nc3ccc(Br)cc3C(=O)O)cc2C1=O,-0.2,7.9*,-1.9,8.6,-0.3,2.0
Cn1c(=O)c2ccccc2n(C)c1=S,0.5,5.6*,5.3,1.1,-0.8,-4.5
Cc1cc(C)cc(NS(=O)(=O)c2ccc3c(c2)OCC(=O)N3)c1,-0.3,1.2,-7.6,-12.5,.,.
O=C(CCC(=O)OCc1ccc([N+](=O)[O-])cc1)OCc1ccc([N+](=O)[O-])cc1,0.5,5.5*,-2.1,-6.6,0.5,5.1
CC1=CC(C)(C)N(C(=O)CNCc2cccs2)c2cc(C)ccc21,0.2,-0.7,37.4,-1.9,.,.
COc1ccc(-c2nc3ccc(C(=O)NC4CCCCCCC4)cc3nc2-c2ccc(OC)cc2)cc1,-0.1,-0.2,-7.1,2.1,.,.
CCNC(=O)c1cc2c(=O)n3cc(C)ccc3nc2n(CCCN2CCOCC2)c1=N,-0.4,-1.2,-5.7,9.2,.,.
CC(=O)Nc1ccc2nc(SCC(=O)N3CCN(c4ccccc4)CC3)sc2c1,0.9,-1.1,9.8,14.2,.,.
CCOc1c(C)cc(S(=O)(=O)NCCCCN2CCOC(c3ccccc3)C2)cc1C (configuration not stated),-0.2,11.4*,7.9,4.7,1.3,-1.0
COc1cccc(NC(=O)CSc2nc3ccccc3c(=O)n2CCc2ccc(OC)c(OC)c2)c1,-0.1,5.0*,4.4,-0.7,-1.1,-13.7
Cc1ccc(NC(=O)CCc2nnc3ccc(N4CCC(C)CC4)nn23)cc1,0.0,5.0*,-24.4,3.1,0.0,-5.0
CCOC(=O)c1c(NC(=O)COc2ccc3c(C)cc(=O)oc3c2)sc2c1CCC(C)C2 (configuration not stated),0.1,5.4*,-4.5,2.7,0.3,10.0
CNC(=O)c1c(NC(=O)COc2cccc(C)c2C)sc2c1CCCC2,-0.1,5.2*,0.2,-6.9,0.1,0.7
C[C@H]1C(=O)N2CCN(Cc3ccc(F)c(F)c3)C[C@@H]2C(=O)N1C,0.0,6.8*,-6.0,-3.5,-0.6,5.4
NS(=O)(=O)c1ccc(NC(=S)NCCN2CCCCC2)cc1,0.2,6.3*,7.5,1.4,-0.6,1.1
COC(=O)c1ccccc1NC(=O)c1ccc(Cl)c(Cl)c1,0.0,5.1*,-4.3,12.1,0.1,-4.2
CC(C)NCC(O)COc1cccc2ccccc12 (configuration not stated),-0.1,5.5*!,4.3,8.4,-0.8,-9.7
CCCC(c1nnnn1Cc1ccco1)N1CCN(C(=O)c2ccco2)CC1 (configuration not stated),0.1,-0.6,-4.8,-3.1,.,.
CC(C)n1c(Nc2ccnn2C)nc2c(Nc3ccc(N4CCOCC4)cc3)ncnc21,0.1,5.5*,13.2,-4.8,0.4,-2.8
SMILES,FBW7 act,GPR151 ag,MITF inh,TEAD-YAP inh,GPR151 conf act,GPR119 ag
Cc1nc(C)c(NC(=O)N2CCOCC2)cc1NC(=O)N1CCOCC1,-0.1,-0.3,1.7,-12.4,.,.
Cc1cc(C)nc(OCC(=O)N(c2ccccc2Cl)C(C)C)n1,0.3,-0.7,18.2,-6.9,.,.
COC(=O)c1ccc(N2C(=O)c3ccc(NC(C)=O)cc3C2=O)cc1,0.0,11.1*,3.9,5.0,-1.3,-12.1
Cc1nc2cc(C(=O)N3CCCC(N4CCOCC4)C3)ccc2n1-c1ccccc1 (configuration not stated),0.2,10.9*,-10.4,-5.0,0.5,-6.4
CCS(=O)(=O)N1CCc2ccc(NS(=O)(=O)C(C)C)cc2C1,-0.1,-1.1,-4.1,-2.2,.,.
Cc1ccc(CNc2ncnc3c2c(-c2ccccc2)cn3-c2ccc(Cl)cc2)cc1,0.1,8.4*,-10.6,-0.8,-0.3,-1.9
COc1cc(CN2CCOCC2)c([N+](=O)[O-])cc1OC,-0.3,-0.5,-1.9,-1.1,.,.
CCOC(=O)c1c(NC(=O)c2ccc(OC)cc2OC)sc2c1CC(C)(C)NC2(C)C,0.1,5.6*,-1.8,-2.1,-0.5,-1.9
COc1cc2nc(Nc3nc4ccccc4n3C)nc(NCCCN3CCCC3=O)c2cc1OC,-0.1,-2.3,0.2,-5.6,.,.
O=C(Cc1ccccc1[N+](=O)[O-])NN1CCOCC1,0.7,3.2,16.6,5.5,.,.
Cc1cnc(-c2ccc3[nH]ccc3c2)nc1NCc1ccccc1,-0.2,-0.9,14.3,15.4,.,.
CC1CCN(C(=O)CSc2nc3ccsc3c(=O)n2Cc2ccc3c(c2)OCO3)CC1,0.9,-2.1,6.0,11.2,.,.
O=C(NNc1ccc(C(F)(F)F)cc1[N+](=O)[O-])c1ccccc1,0.3,-0.9,16.3,9.4,.,.
CCOC(=O)C1=C(C)OC(N)=C(C#N)C1c1ccccc1C(F)(F)F (configuration not stated),-0.1,7.1*,3.1,-0.3,0.1,-4.7
O=C(Cn1cc2c(n1)CCCC2)NCCCN1CCCCC1,0.8,0.7,0.2,2.2,.,.
CCCCC(=O)NC(c1ccc(N(CC)CC)cc1)c1ccc2cccnc2c1O (configuration not stated),-0.5,1.3,15.2,25.0,.,.
Cc1ccc(CNC(=O)CSc2nc(NC3CCCCC3)c3ccccc3n2)cc1,-0.1,1.4,3.0,1.2,.,.
Cc1cc(C)c(C(N)=O)c(SCC(=O)Nc2nccs2)n1,0.4,0.0,1.8,-3.2,.,.
COc1cccc(CNc2nn[nH]n2)c1OC,0.0,8.4*,11.8,7.6,-1.0,-6.6
O=C1CN(S(=O)(=O)c2cccc(Cl)c2Cl)c2ccccc2N1,0.0,6.8*,-1.8,-8.3,1.4,1.4
CC1=C(NCc2ccccc2)CCC1=O,0.1,6.0*,12.4,7.3,-0.6,-4.2
CC(C)(C)N1CC(CO)OC1c1ccccc1 (configuration not stated),0.1,4.9*,11.9,2.4,-0.7,-4.7
Cc1cccc(CN2C(=O)CCC2CCNCc2ccccc2F)c1 (configuration not stated),0.0,7.1*,13.4,6.3,0.9,8.4
O=C(Oc1ccc(OC(=O)c2ccncc2)cc1)c1ccncc1,-0.1,10.2*,8.9,-7.7,-1.3,-14.7

# High-throughput results from PubChem BioAssay.
